Experimental data reported in PubChem BioAssay AID1745853 (National Center for Advancing Translational Sciences (NCATS), 2022).
Where “and” joins values, the source holds several entries; their conditions need not be identical. Equal entries are not always repeated. Hit rate of the full screen: of about 25,000 compounds, about 970 (3.9%) were called active. Inconclusive results (about 8%) are left out. The rule behind the calls is not given here. For the sample, actives were picked, then their nearest neighbours and some compounds at random.

How the values were obtained:
Experiment in all cases: Primary Screen for Target Class Profiling of Small Molecule Inhibitors of Methyltransferases
[1] = target: Catechol O-methyltransferase (Homo sapiens) (UniProt P21964); details: purified enzyme, MTase-Glo SAH luminescence; activity change, negative = inhibition: at 40 µM, stronger effect = lower value; outcome: 40 uM
Description: (§1) PI: Matthew D. Hall Ph.D. and Quinlin M. Hanson Ph.D.
(§2) National Center for Advancing Translational Sciences (NCATS)
(§3) National Institute of Health (NIH), Rockville, MD
(§4) Target class profiling (TCP) is a chemical biology approach amenable to investigating understudied biological targets. TCP is achieved by developing a generalizable assay platform and applying it to screen a curated set of compound libraries against representative members of a target class. Small molecule methyltransferases (SMMTase) are a subclass of methyltransferase that act on metabolites to modulate signaling pathways, metabolize xenobiotics, or balance the available methyl pool. We screened four curated libraries totaling 27,574 unique compounds against the SMMTases nicotinamide N-methyltransferase (NNMT), phenylethanolamine N-methyltransferase (PNMT), histamine N-methyltransferase (HNMT), glycine N-methyltransferase (GNMT), catechol O-methyltransferase (COMT), and guanidinoacetate N-methyltransferase (GAMT). The data generated by this TCP can be leveraged for informed tool molecule development. For example, in the associated publication we identified a chemotype of HNMT-selective inhibitors. Additionally, we identified a putative SMMTase-selective inhibitor with potential as a tool molecule for studying broader methyltransferase biology.
(§5) High-through put screening assays were developed at the National Center for Advancing Translational Science (NCATS) for the enzymes NNMT, PNMT, HNMT, GNMT, COMT, and GAMT. Enzymatic activity was measured as a function of SAM cofactor conversion using the MTase Glo kit (Promega) for all enzymes. All assays were performed in 1536-well format with substrates and SAM concentrations at KM values. Enzyme concentration and assay timing were optimized for 10-20% SAM conversion. Initial screening of 27,574 compounds was done as single-point assays using the highest compound concentration (40 uM). […] These compounds were replated in 11-point dose response and assayed against NNMT, PNMT, HNMT, GNMT, COMT, GAMT, and a counter-assay. The IC50 and efficacy (maximal response) values were determined for each dose-response curve. These values are also accounted for in the area under the curve (AUC) values.
(§6) PROTOCOL TABLE (as described by Inglese J, Shamu CE and Guy RK. 2007)
(§7) SEQUENCE No. (e.g., 1, 2, 3, etc.); […] (e.g., Cells, Incubation, Reagent, etc.); VALUE; DESCRIPTION.
(§8) 1; Reagent; 2 uL; SMMTase Enzyme (2x) in reaction buffer, columns 1- 48.
(§9) 2; Reagent; 1 uL; SAM (4x) in reaction buffer, columns 1-48.
(§10) 3; Controls; 23 nL; DMSO in column 4; sinefungin in DMSO (0 uM - 40 uM) in 7-point 1:2 dilution series (n = 2) in column 2.
(§11) 4; Compounds; 23 nL; Columns 5-48.
(§12) 5; Reagent; 1 uL; Substrate (4x) in reaction buffer, columns 2-48.
(§13) 6; Time; 20-30 min; Incubation.
(§14) 7; Reagent; 1 uL; MTase-Glo reagent (5X), columns 1-48.
(§15) 8; Time; 30 min; Incubation.
(§16) 9; Reagent; 5 uL; MTase-Glo Detection reagent, columns 1-48.
(§17) 10; Time; 30 min; Incubation, luminescence evolution.
(§18) 11; Detection; Luminescence; ViewLux uHTS Microplate Imager (PerkinElmer).
(§19) NOTES (numbers refer to Sequence numbers above)
(§20) 1, 2, 5. White Medium Binding Greiner 1536-well plates (Cat #789175-F, Greiner Bio-One, Monroe, NC); Reaction buffer: 50 mM Tris, pH 8.0, 3 mM MgCl2, 1 mM EDTA, 50 mM NaCl, 1 mM DTT, and 0.1 mg/mL BSA. Evaporation was prevented by covering assay plates with metal lids containing holes to allow gas diffusion.
(§21) 1. Six SMMTase were profiled: HNMT, GNMT, PNMT, COMT, NNMT, GAMT
(§22) 5. The corresponding substrate was used for each enzyme: HNMT - 5.3 uM Histamine; GNMT - >500 uM Glycine; PNMT - 16.2 uM Norephinephrine; COMT - 13.7 uM Norephinephrine; NNMT - 3.8 uM Nicotinamide; GAMT - 2.5 uM Guanidinoacetate.6, 8, 10. Room temperature
(§23) 6. Final reaction conditions: 10 nM COMT, 5 uM SAM, 15 uM norepinephrine, 50 mM Tris, pH 8.0, 3 mM MgCl2, 1 mM EDTA, 50 mM NaCl, 1 mM DTT, and 0.1 mg/mL BSA; refer to tables 2 and S1 for specific timing.
8. […]

[2] = target: Glycine N-methyltransferase (Homo sapiens) (UniProt Q14749); details: purified enzyme, MTase-Glo SAH luminescence; measured here: GNMT inhibition; at 40 µM; stronger effect = lower value
Description: as §1, §2, §3, §4, §5, §6, §7, §8, §9, §10, §11, §12, §13, §14, §15, §16, §17, §18, §19, §20, §21, §22, §23
8. […]

[3] = target: Guanidinoacetate N-methyltransferase (Homo sapiens) (UniProt Q14353); details: purified enzyme, MTase-Glo SAH luminescence; measured here: GAMT inhibition; at 40 µM; stronger effect = lower value
Description: as §1, §2, §3, §4, §5, §6, §7, §8, §9, §10, §11, §12, §13, §14, §15, §16, §17, §18, §19, §20, §21, §22, §23
8. […]

[4] = target: Histamine N-methyltransferase (Homo sapiens) (UniProt P50135); details: purified enzyme, MTase-Glo SAH luminescence; measured here: HNMT inhibition; at 40 µM; stronger effect = lower value
Description: as §1, §2, §3, §4, §5, §6, §7, §8, §9, §10, §11, §12, §13, §14, §15, §16, §17, §18, §19, §20, §21, §22, §23
8. […]

[5] = target: Nicotinamide N-methyltransferase (Homo sapiens) (UniProt P40261); details: purified enzyme, MTase-Glo SAH luminescence; measured here: NNMT inhibition; at 40 µM; stronger effect = lower value
Description: as §1, §2, §3, §4, §5, §6, §7, §8, §9, §10, §11, §12, §13, §14, §15, §16, §17, §18, §19, §20, §21, §22, §23
8. […]

[6] = target: Phenylethanolamine N-methyltransferase (Homo sapiens) (UniProt P11086); details: purified enzyme, MTase-Glo SAH luminescence; measured here: PNMT inhibition; at 40 µM; stronger effect = lower value
Description: as §1, §2, §3, §4, §5, §6, §7, §8, §9, §10, §11, §12, §13, §14, §15, §16, §17, §18, §19, §20, §21, §22, §23
8. […]
% is set by controls: 0 for no effect and ±100 for the full control effect.

Chain of Glycine N-methyltransferase (Homo sapiens) (Q14749 whole entry, looked up): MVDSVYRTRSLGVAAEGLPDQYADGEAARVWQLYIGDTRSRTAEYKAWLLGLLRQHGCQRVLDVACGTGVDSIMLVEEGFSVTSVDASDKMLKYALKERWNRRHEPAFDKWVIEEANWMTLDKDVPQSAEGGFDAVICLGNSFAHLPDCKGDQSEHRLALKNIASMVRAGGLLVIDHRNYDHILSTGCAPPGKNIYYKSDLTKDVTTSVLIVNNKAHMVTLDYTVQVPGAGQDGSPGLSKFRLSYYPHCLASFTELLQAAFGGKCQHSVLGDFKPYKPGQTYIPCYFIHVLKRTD
Chain of Catechol O-methyltransferase (Homo sapiens) (P21964 whole entry, looked up): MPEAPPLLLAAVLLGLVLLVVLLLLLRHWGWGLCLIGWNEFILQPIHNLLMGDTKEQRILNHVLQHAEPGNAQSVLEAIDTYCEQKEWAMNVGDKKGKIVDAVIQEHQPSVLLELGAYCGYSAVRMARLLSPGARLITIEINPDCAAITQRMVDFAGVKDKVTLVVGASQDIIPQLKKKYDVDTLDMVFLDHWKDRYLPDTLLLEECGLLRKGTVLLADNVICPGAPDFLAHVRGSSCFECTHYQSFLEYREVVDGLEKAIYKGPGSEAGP
Chain of Phenylethanolamine N-methyltransferase (Homo sapiens) (P11086 whole entry, looked up): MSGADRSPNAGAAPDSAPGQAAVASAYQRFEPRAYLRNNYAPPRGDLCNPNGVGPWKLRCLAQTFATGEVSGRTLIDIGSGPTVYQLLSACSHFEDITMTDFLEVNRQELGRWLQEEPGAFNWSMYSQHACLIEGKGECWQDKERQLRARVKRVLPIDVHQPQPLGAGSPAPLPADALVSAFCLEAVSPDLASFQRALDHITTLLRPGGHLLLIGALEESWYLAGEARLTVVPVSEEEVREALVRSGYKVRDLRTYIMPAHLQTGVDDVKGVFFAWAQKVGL
Chain of Histamine N-methyltransferase (Homo sapiens) (P50135 whole entry, looked up): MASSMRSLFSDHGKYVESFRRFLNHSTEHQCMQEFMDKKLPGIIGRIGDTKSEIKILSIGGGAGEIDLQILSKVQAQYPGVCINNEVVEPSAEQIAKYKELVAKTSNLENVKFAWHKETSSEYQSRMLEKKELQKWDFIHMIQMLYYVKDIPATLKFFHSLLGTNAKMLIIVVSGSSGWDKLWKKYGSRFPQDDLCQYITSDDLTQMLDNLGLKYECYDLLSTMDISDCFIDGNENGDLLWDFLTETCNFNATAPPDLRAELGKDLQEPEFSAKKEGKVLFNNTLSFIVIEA
Chain of Nicotinamide N-methyltransferase (Homo sapiens) (P40261 whole entry, looked up): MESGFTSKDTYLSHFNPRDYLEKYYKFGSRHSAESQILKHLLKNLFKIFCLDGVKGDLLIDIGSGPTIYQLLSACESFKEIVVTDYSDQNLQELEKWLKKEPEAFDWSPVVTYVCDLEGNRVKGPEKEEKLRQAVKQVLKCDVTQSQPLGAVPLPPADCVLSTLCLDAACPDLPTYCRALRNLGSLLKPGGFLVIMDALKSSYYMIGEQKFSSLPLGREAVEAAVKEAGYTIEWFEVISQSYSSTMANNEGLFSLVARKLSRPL

Structure (SMILES) | activity change, negative = inhibition [1] | activity change, negative = inhibition [2] | activity change, negative = inhibition [3] [%] | activity change, negative = inhibition [4] | activity change, negative = inhibition [5] | activity change, negative = inhibition [6]
CN1C(=O)c2cc(C(=O)NCCc3cccs3)nn2CC1(C)C(=O)NCc1ccc(F)cc1 (centres undefined) | 1.71% (inactive) | 3.48% | 0 | -2.18% | 9.12% | 3.02%
O=C(c1ccc(C(F)(F)F)cc1)N1CCC2(COc3ccncc3[S+](=O)([O-])N2)C1 (centres undefined) | -0.613% (inactive) | -4.6% | -3.02 | -0.962% | -5.7% | -0.429%
CCOc1ccc(CNC(=O)c2cc3n(n2)CC(C)(C(=O)NCc2ccc(F)cc2)N(C)C3=O)cc1OC (centres undefined) | 1.84% (inactive) | 2.33% | -5.76 | -2.91% | 3.94% | 6.92%
COc1ccc(CN2C(=O)c3cc4sccc4n3CC2(C)C(=O)NC2CCCCC2)cc1 (centres undefined) | -1.71% (inactive) | -4.01% | 4.64 | 0.743% | 0.231% | -2.93%
CCCS(=O)(=O)N1CCCC(Cn2c(C)nc3cccnc32)C1 (centres undefined) | -1.28% (active) | -90.9% | -3.03 | -2.37% | -5.85% | -1.53%
CC(=O)N(C1CCOCC1)C1CCN(S(=O)(=O)c2ccc3c(c2)OCCO3)CC1 | 14.5% (inactive) | 6.17% | 0 | 15.9% | 5.83% | 10%
COC(=O)c1ncn2c1C(=O)N(Cc1cc(OC)ccc1OC)C(C)(C(=O)NCc1ccccc1)C2 (centres undefined) | -9.56% (inactive) | -4.3% | 3.99 | -2.02% | -4.11% | -4.82%
O=C(NCc1cc2n(n1)CCCN(C1CCCCC1)C2)c1cccc(F)c1 | -1.85% (inactive) | -1.07% | -0.04 | -13% | -2.3% | 3.54%
CC(C)CCn1c(=O)c2ccccc2n2c(CCC(=O)NCCc3ccccc3)nnc12 | 3.9% (inactive) | -7.17% | 0 | 6.82% | -15% | 0.405%
Oc1cc2c(cc1O)CN(C(=S)NCCc1ccc(Cl)cc1)CCC2 | 143% (active) | -83% | 4.04 | -4.18% | -9.24% | 0.975%
Cc1cc(Nc2cc(CN3CCOCC3)c3nc(C)c(Cc4ccc(Cl)cc4F)n3n2)n[nH]1 | -59.4% (active) and -59.9% (active) | -74.4% and -69.1% | -49 | -62.1% and -80.8% | -98.7% and -69.4% | -114% and -64.4%
CC1(C=O)CC[C@]2(C(=O)O[C@@H]3O[C@H](CO)[C@@H](O)[C@H](O)[C@H]3O)CC[C@]3(C)C(=CCC4[C@@]5(C)C[C@H](O)[C@H](O[C@@H]6OC[C@@H](O)[C@H](O)[C@H]6O)[C@@](C)(CO)C5CC[C@]43C)C2C1 (some centres undefined) | -12.2% (inactive) | -0.721% | -3.55 | -5.71% | -15.1% | 2.58%
CC1(C(=O)NC2CCCC2)Cn2c(cc3ccccc32)C(=O)N1c1ccc(F)cc1 (centres undefined) | 1% (inactive) | 0.736% | 0 | 3.74% | 5.9% | 0.017%
COCCn1c2c(c(=O)n1-c1ccccc1)CCN(Cc1cccc(C#N)c1)C2 | -2.46% (inactive) | -6.45% | -6.81 | -9.66% | -7.68% | -4.57%
